Test results reported in ChEMBL document CHEMBL4513216, “Probing the Open Global Health Chemical Diversity Library for Multistage-Active Starting Points for Next-Generation Antimalarials” (ACS Infect Dis, 2020).
Out of some 69,000 compounds screened, about 8,600 (12%) showed an effect of 50% or more. This is one part of a sample in which strong results are shown more often than they occur.

Test system: Plasmodium berghei
Test: Screen against P. berghei liver stage (PbLuc), transformed with Luciferase, at 10uM
Assay type: functional, HepG2
Conditions: tested at 10 uM

**Q.** Which INHIBITION does the source give for CCNS(=O)(=O)c1ccc(C)c(C(=O)N(C)Cc2ccco2)c1 here?
**A.** 26.8%

**Q.** Cc1nc(C)c2c(n1)CCN(C(=O)CC1CC1)CC2 was tested. Which INHIBITION did it give?
**A.** 19.9%

**Q.** How did the INHIBITION turn out when CN(C)S(=O)(=O)N1C[C@H]2CC[C@@H](C1)N(Cc1cccc(C#N)c1)C2 was run?
**A.** -6.88%

**Q.** Which INHIBITION does the source give for CNC(=O)c1cc2c(nc1NCC1CC1)CCN(CC1CC1)CC2 here?
**A.** 8.67%

**Q.** With c1ccc(NC[C@@H]2CCC[C@@H]3CN(Cc4csnn4)C[C@@H]32)nc1 as the compound, how does the INHIBITION read?
**A.** 15.9%

**Q.** Cc1nc(CN2CCCC(CCc3ccccc3C(F)(F)F)C2)co1 (stereo unspecified) was tested. Which INHIBITION did it give?
**A.** 74.5%

**Q.** Which INHIBITION does the source give for COCCCS(=O)(=O)N(Cc1cccc(C)c1)Cc1ccccn1 here?
**A.** 4.13%

**Q.** For CCC1=N[C@@]2(CC[C@@H]3CN(CC4CC4)C[C@@H]32)C(=O)N1CC1CC1, which INHIBITION is on record?
**A.** 30.3%

**Q.** For Cn1cc(CN2C[C@H](N3CCOCC3)[C@@H]3OCCC[C@@H]32)cn1, which INHIBITION is on record?
**A.** 54.1%

**Q.** Which INHIBITION does the source give for Cc1nn(C)c(Cl)c1S(=O)(=O)N(C)C here?
**A.** 12.3%

**Q.** How did the INHIBITION turn out when CC(C)Cc1cc(C(=O)O)nc2[nH]c(=O)[nH]c(=O)c12 was run?
**A.** 41.2%

**Q.** COCCCN1CCN(C(=O)C(c2cccc(F)c2)N(C)C)CC1 (stereo unspecified) was tested. Which INHIBITION did it give?
**A.** 50.1%

**Q.** Cc1nc(CNC(=O)c2cc(COc3ccccc3)[nH]n2)n[nH]1 was tested. Which INHIBITION did it give?
**A.** 15.7%

**Q.** How did the INHIBITION turn out when Cc1cc(C)n(CC2CCCCN2C(=O)c2ccc3nncn3c2)n1 (stereo unspecified) was run?
**A.** 5.97%

**Q.** For N#Cc1ccccc1N1CCCN(C(=O)NCc2cc[nH]n2)CC1, which INHIBITION is on record?
**A.** 10%

**Q.** With C[C@H]1C[C@@H]2CCN(Cc3ccco3)C[C@H]2O1 as the compound, how does the INHIBITION read?
**A.** 46.2%

**Q.** For c1ccc(OCCN2CCCCC2Cn2cncn2)cc1 (stereo unspecified), which INHIBITION is on record?
**A.** 40.9%

**Q.** How did the INHIBITION turn out when c1cc(CN2CCc3ncc(CN4CCCCC4)n3CC2)cs1 was run?
**A.** 20.9%

**Q.** How did the INHIBITION turn out when Cc1nc(C)c(C(=O)N2CCC(O)(Cn3ccc4ccncc43)CC2)s1 was run?
**A.** -57.4%

**Q.** Cc1nn(C)cc1C(=O)N1CCCC(n2nnc3cc(F)ccc32)C1 (stereo unspecified) was tested. Which INHIBITION did it give?
**A.** -3.31%

**Q.** COc1ccc(-c2nnc(CNCCn3cc(C)cn3)o2)cc1 was tested. Which INHIBITION did it give?
**A.** 5.7%

**Q.** How did the INHIBITION turn out when Cc1ccc(OCC(O)CN2CCC(Cn3cc(C)cn3)CC2)cc1 (stereo unspecified) was run?
**A.** 33.3%

**Q.** Which INHIBITION does the source give for CN1CCOC(C(=O)Nc2ccc3c(c2)nc(C2CC2)n3C)C1 (stereo unspecified) here?
**A.** 60.8%

**Q.** COCCNC(=O)c1sc(Nc2ccc(Cl)cn2)nc1C was tested. Which INHIBITION did it give?
**A.** 67.9%

**Q.** With Cc1csc(NC(=O)CN(C)CCOc2cccc(F)c2)n1 as the compound, how does the INHIBITION read?
**A.** 1.05%

**Q.** Which INHIBITION does the source give for CC(Cc1ccco1)NC(=O)CCn1cccn1 (stereo unspecified) here?
**A.** 38.6%

**Q.** Which INHIBITION does the source give for Cc1ccc(C)c(-c2[nH]c3ccccc3c2C(=O)O)c1 here?
**A.** 13.5%

**Q.** With CC(=O)N1CCCN(C(=O)NC(C)Cn2ccnc2)CC1 (stereo unspecified) as the compound, how does the INHIBITION read?
**A.** 24.2%

**Q.** CS(=O)(=O)Cc1noc(CN(Cc2ccco2)c2ccccc2)n1 was tested. Which INHIBITION did it give?
**A.** 54.4%

**Q.** Which INHIBITION does the source give for CCN(CC)C1CCN(C(=O)NCc2cccc(NC(C)=O)c2)C1 (stereo unspecified) here?
**A.** -4.15%

**Q.** For O=C(c1ccccn1)N1CCC(c2nc(O)cc(-c3ccncc3)n2)C1 (stereo unspecified), which INHIBITION is on record?
**A.** 19.6%

**Q.** With Cc1ccc(-c2ncc(C(=O)N3CCC[C@H](N)C3)c(O)n2)cc1 as the compound, how does the INHIBITION read?
**A.** 42.2%

**Q.** Which INHIBITION does the source give for O=S(=O)(c1cccs1)N1CC[C@H](O)[C@@H]1Cc1ccncc1 here?
**A.** 28.4%

**Q.** How did the INHIBITION turn out when Cc1nnc(CN2C[C@H](NC(=O)C3CCOCC3)[C@@H](C(C)C)C2)s1 was run?
**A.** 90.2%

**Q.** c1cc2nccc(CC3CCCN(Cc4ncc[nH]4)CC3)c2cn1 (stereo unspecified) was tested. Which INHIBITION did it give?
**A.** 32.4%

**Q.** Which INHIBITION does the source give for O=C(CCCn1cccn1)N1C[C@@H](O)[C@H](Oc2cccc(F)c2)C1 here?
**A.** 32.8%

**Q.** With COc1ccccc1CC1CCCN(CCC#N)C1 (stereo unspecified) as the compound, how does the INHIBITION read?
**A.** 9.32%

**Q.** CC1=Nc2c(c(=O)[nH]n2C(C)C)C(c2ccc3ncccc3c2)S1 (stereo unspecified) was tested. Which INHIBITION did it give?
**A.** 80%

**Q.** CC(NC(=O)N1CCSC(C)(C)C1)c1noc(-c2ccccc2)n1 (stereo unspecified) was tested. Which INHIBITION did it give?
**A.** 38.3%

**Q.** How did the INHIBITION turn out when CS(=O)(=O)NCCC(=O)N1CCN(S(=O)(=O)c2ccc(Br)cc2)CC1 was run?
**A.** 11.8%

**Q.** c1cnn(CCNCc2ccc(N3CCCCC3)cc2)c1 was tested. Which INHIBITION did it give?
**A.** -10.8%

**Q.** Which INHIBITION does the source give for COc1ccccc1NC(=O)c1[nH]nc(C(C)C)c1Br here?
**A.** -101%

**Q.** For CCc1nccn1CC(=O)N1C[C@@H]2CC[C@H]1CN(C(=O)N(C)C)C2, which INHIBITION is on record?
**A.** -19.7%

**Q.** For CCc1nnc(C(C)N2CCc3cncnc3C2)o1 (stereo unspecified), which INHIBITION is on record?
**A.** 2.43%

**Q.** With Cc1cc(C(=O)NC2CCc3c(ccc(=O)n3CC3CC3)C2)no1 (stereo unspecified) as the compound, how does the INHIBITION read?
**A.** 36.5%

**Q.** For CCn1nc2c(cc1=O)CN(CC(=O)Nc1nnc(C)s1)CC2, which INHIBITION is on record?
**A.** -29.8%

**Q.** Which INHIBITION does the source give for Cn1cc(CN2CCCC(O)C2)c(-c2ccccc2F)n1 (stereo unspecified) here?
**A.** 3.13%

**Q.** Cc1nc(CN(C)C2CCCN(Cc3noc(C4CC4)n3)C2)oc1C (stereo unspecified) was tested. Which INHIBITION did it give?
**A.** 40.2%

**Q.** Which INHIBITION does the source give for Cc1ccc2cccc(S(=O)(=O)N(C)CC3CCN(C)CC3)c2n1 here?
**A.** 17.6%

**Q.** Which INHIBITION does the source give for CCN1CCN(c2ccc(CNC(=O)c3cnn(C)c3C)cn2)CC1 here?
**A.** -15.5%

**Q.** With CC(C)c1cc(N(C)Cc2noc(C3CCCC3)n2)n2nccc2n1 as the compound, how does the INHIBITION read?
**A.** 46.4%

**Q.** Which INHIBITION does the source give for Cc1nccn1C1CCCN(C(=O)c2cccc(S(C)(=O)=O)c2)C1 (stereo unspecified) here?
**A.** 19.5%

**Q.** CC(CNS(C)(=O)=O)c1ccc(F)c(F)c1 (stereo unspecified) was tested. Which INHIBITION did it give?
**A.** 60.4%

**Q.** For CCOc1cc(CN2CCCC2)ccc1Oc1cccc(C#N)n1, which INHIBITION is on record?
**A.** 47.6%

**Q.** How did the INHIBITION turn out when O=C1CCCN1C(CNS(=O)(=O)C1CC1)Cc1cccc(F)c1 (stereo unspecified) was run?
**A.** 58.5%

**Q.** Which INHIBITION does the source give for O=C(c1ccncc1)N1CCCC(c2cc(C(F)F)n3ncnc3n2)C1 (stereo unspecified) here?
**A.** 35.2%

**Q.** Which INHIBITION does the source give for COCC(=O)N1CCc2ncc(Cn3cncn3)n2CC1 here?
**A.** 15.9%

**Q.** CCc1c(O)nc2nc(N3CCCC3)nn2c1C was tested. Which INHIBITION did it give?
**A.** 44.1%

**Q.** For CCOCCCC(=O)Nc1cc(C(N)=O)ccc1N1CCCCC1, which INHIBITION is on record?
**A.** 72.1%

**Q.** CCNc1ncc(C(=O)NCCc2ccc(C)c(C)c2)cn1 was tested. Which INHIBITION did it give?
**A.** -4.21%

**Q.** With COc1cccc(C(=O)C2CCCN(c3cc(C#N)ccn3)C2)c1 (stereo unspecified) as the compound, how does the INHIBITION read?
**A.** 59.4%

**Q.** How did the INHIBITION turn out when CCNc1ncc(C(=O)NC2CCc3ccccc3C2)cn1 (stereo unspecified) was run?
**A.** 80.9%

**Q.** How did the INHIBITION turn out when CCc1[nH]c2c(CNc3nccc(N)n3)cc(C)cc2c1C was run?
**A.** 37.4%

**Q.** For Cn1c(SCC(O)COCc2ccc(Cl)cc2)nnc1C1CC1 (stereo unspecified), which INHIBITION is on record?
**A.** -18.6%

**Q.** With CC(=O)N1CCN(C(=O)c2sc(-c3ccccc3F)nc2C)CC1 as the compound, how does the INHIBITION read?
**A.** -10.8%

**Q.** Which INHIBITION does the source give for CC(C)n1cc(C(=O)NCCc2cn3ccsc3n2)cn1 here?
**A.** 8.48%
